Measured values from PubChem BioAssay (NCATS).
Inconclusive results are not listed. Calls of active or inactive are those of the source. Calls come from the whole dose curve; as a rule, active = well fitted curve in the direction sought with a large enough effect; inconclusive = small, poorly fitted or top-dose-only effect, or another doubt; inactive = no such curve, though single readings can be large; an effect the other way counts as inactive or inconclusive.

Tests used:
[1] = test system: CAOV3; experiment: Primary qHTS to identify gynecologic anti-cancer compounds using libraries of approved drugs and bioactive compounds (AID 1345084); conditions: Gynecologic cancer cell panel viability, ATPlite luminescence, 48 h; series mostly up to 57.5 µM; note: nearly all actives have a fitted effect of over 55% in size
How it was run: (§1)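 Cell viability after 48 h drug treatment, ATPlite luminescence readout; five doses.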

[2] = test system: HeLa; experiment: as above; conditions: Gynecologic cancer cell panel viability, ATPlite luminescence, 48 h; series mostly up to 57.5 µM
How it was run: as §1

[3] = test system: Hek293T; experiment: as above; conditions: Gynecologic cancer cell panel viability, ATPlite luminescence, 48 h, control line for the selectivity index; series mostly up to 57.5 µM
How it was run: as §1

[4] = test system: JEG-3; experiment: as above; conditions: Gynecologic cancer cell panel viability, ATPlite luminescence, 48 h; series mostly up to 57.5 µM
How it was run: as §1

[5] = test system: OV90; experiment: as above; conditions: Gynecologic cancer cell panel viability, ATPlite luminescence, 48 h; series mostly up to 57.5 µM
How it was run: as §1

[6] = test system: SKOV3; experiment: as above; conditions: Gynecologic cancer cell panel viability, ATPlite luminescence, 48 h; series mostly up to 57.5 µM
How it was run: as §1

[7] = test system: Tov-21-G; experiment: as above; conditions: Gynecologic cancer cell panel viability, ATPlite luminescence, 48 h; series mostly up to 57.5 µM
How it was run: as §1

[8] = test system: Tov112D; experiment: as above; conditions: Gynecologic cancer cell panel viability, ATPlite luminescence, 48 h; series mostly up to 57.5 µM
How it was run: as §1

[9] = test system: PA-1; experiment: as above; conditions: Gynecologic cancer cell panel viability, ATPlite luminescence, 48 h; series mostly up to 57.5 µM
How it was run: as §1

[10] = test system: CASKI; experiment: as above; conditions: Gynecologic cancer cell panel viability, ATPlite luminescence, 48 h; series mostly up to 57.5 µM
How it was run: as §1

[11] = test system: Es-2; experiment: as above; conditions: Gynecologic cancer cell panel viability, ATPlite luminescence, 48 h; series mostly up to 57.5 µM
How it was run: as §1

[12] = qHTS assay to identify inhibitors of the type 1 interferon - major histocompatibility complex class I in skeletal muscle: Counter screen cell viability and HiBit confirmation (AID 1347412); conditions: iHSKM muscle cells + IFN-b, HiBiT or CellTiter-Glo, 24 h; note: nearly all actives have a fitted effect of over 60% in size
How it was run: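 HLA-B*08:01–HiBiT knock-in immortalized human myoblasts (C25cl48) stimulated with 4.0 ng/ml human IFN-beta and dosed with compound in a 12-point 1:3 titration (top final 46 uM). After 24 hrs at 37 C, HiBiT lytic luminescence or CellTiter Glo ATP read out.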
% is set by controls: 0 for no effect and ±100 for the full control effect; potency is the fitted concentration of half-maximal effect.

CC(C)=C1C[C@@]2(C)C(=CC1=O)CC[C@@H](OC(=O)/C(C)=C/CO)[C@@H]2C
active: Potency [6] 11.2 µM
inactive: Potency [1] | Potency [2] | Potency [3] | Potency [4] | Potency [5] | Potency [7] | Potency [8]

COc1cc(C[C@H]2C(=O)OC[C@@H]2Cc2ccc(OC)c(OC)c2)ccc1O
inactive: Potency [1] | Potency [2] | Potency [4] | Potency [5] | Potency [9] | Potency [7] | Potency [8]

C=C1C(=O)OC2C(OC(=O)C=C(C)C)C(C)=C3C(=O)C=C(C)C3C(O)C12 (centres undefined)
active: Potency [1] 11.2 µM | Potency [6] 12.6 µM
inactive: Potency [10] | Potency [2] | Potency [8]

COc1cc(O)c2c(c1)/C=C/C[C@H](O)[C@H](O)C(=O)/C=C\C[C@H](C)OC2=O
inactive: Potency [4]
active: Potency [1] 22.4 µM | Potency [11] 15.8 µM | Potency [3] 15.8 µM | Potency [9] 14.1 µM | Potency [7] 17.8 µM

COc1cc2c(cc1NS(=O)(=O)c1ccc(Br)cc1C)n(C)c(=O)n2C
active: Potency [1] 3.55 µM
inactive: Potency [10] | Potency [2] | Potency [4] | Potency [9] | Potency [7] | Potency [8]

Cc1csc2c(N[C@@H](C)CN3CCN(S(=O)(=O)c4ccc(Cl)c(Cl)c4)CC3)ncnc12
inactive: Potency [1] | Potency [2] | Potency [4] | Potency [9] | Potency [7] | Potency [8]

CC1(C)CC[C@]2(C(=O)O)CC[C@]3(C)C(=CCC4[C@@]5(C)C[C@@H](O)[C@H](O)C(CO)(CO)C5CC[C@]43C)C2[C@@H]1O (some centres undefined)
inactive: Potency [1] | Potency [10] | Potency [5]
active: Potency [8] 7.94 µM

C=C1C(=O)O[C@H]2C3=C(C)CCC[C@]3(C)C(=O)C[C@@H]12
inactive: Potency [2] | Potency [4]
active: Potency [1] 31.6 µM | Potency [11] 31.6 µM | Potency [7] 20 µM

CN1CC2CN(c3ccc4oc5ccccc5c(=O)c4c3)CC2C1 (centres undefined)
inactive: Potency [1] | Potency [11] | Potency [2] | Potency [3] | Potency [4] | Potency [9] | Potency [7] | Potency [8]

COc1ccc(CNc2nc(N(CCO)CCO)nc3c2ncn3C(C)C)cc1
active: Potency [11] 22.4 µM | Potency ([12]; HiBiT) 5.57 µM
inactive: Potency [1] | activity change, negative = inhibition ([12]; Viability, at 45.9 µM (top of the series)) 13%

Cc1[nH]c2ccc(F)cc2c1-c1nc2c3cccnc3c3ncccc3c2[nH]1
inactive: Potency [2] | Potency [4] | Potency [7]
active: Potency [1] 3.98 µM | Potency [11] 14.1 µM | Potency [5] 5.62 µM | Potency [9] 7.94 µM | Potency [8] 3.98 µM

C=C1C(=O)O[C@@H]2C3C(=C(C)[C@@H](O)[C@@H](OC(=O)/C(=C/C)COC(C)=O)[C@@H]12)C(=O)[C@H]1O[C@@]31C (some centres undefined)
active: Potency [1] 8.91 µM | Potency [11] 8.91 µM | Potency [3] 7.94 µM | Potency [9] 8.91 µM | Potency [8] 12.6 µM
inactive: Potency [2] | Potency [5]

CCc1cc(C(N)=O)ccc1-n1nc(C(C)C)c2c(-n3cnc(-c4cnn(C)c4)c3)ccnc21
active: Potency [7] 3.55 µM
inactive: Potency [10] | Potency [11] | Potency [2] | Potency [4]

C=CC(C)(O)CC/C=C(/C)COC(=O)C(C)C1CCC(C)(C=C)O1 (centres undefined)
inactive: Potency [10] | Potency [11] | Potency [2] | Potency [3] | Potency [5] | Potency [9] | Potency [6] | Potency [7]

COc1cc(CCO)ccc1O[C@@H]1O[C@H](CO)[C@@H](O)[C@H](O)[C@H]1O
inactive: Potency [1] | Potency [5]

CC(=O)O[C@H]1CC(C)(C)CC2[C@]13CO[C@@]21CCC2[C@@]4(C)CC[C@H](O[C@@H]5OC[C@H](O[C@@H]6O[C@H](CO)[C@@H](O)[C@H](O)[C@H]6O[C@@H]6OC[C@@H](O[C@@H]7O[C@H](CO)[C@@H](O)[C@H](O)[C@H]7O)[C@H](O)[C@H]6O)[C@H](O)[C@H]5O[C@@H]5O[C@H](CO)[C@@H](O)[C@H](O)[C@H]5O)[C@@](C)(CO)C4CC[C@@]2(C)[C@]1(C)C[C@H]3O (some centres undefined)
inactive: activity change, negative = cytotoxicity [10] -12% [at 6.55 µM] | activity change, negative = cytotoxicity [2] -20% [at 6.55 µM]
active: Potency [3] 2.82 µM

O=C(NNc1nc2cc(F)ccc2n2cccc12)c1cnccn1
active: Potency [11] 7.08 µM | Potency [3] 3.55 µM | Potency [5] 5.01 µM | Potency [9] 3.55 µM | Potency [7] 8.91 µM | Potency [8] 6.31 µM
inactive: Potency [10] | Potency [2] | Potency [4]

C=C1C(=O)OC2/C=C(\COC(C)=O)CC/C=C(\C=O)CC(OC(=O)CC(C)C)C12 (centres undefined)
active: Potency [3] 8.91 µM
inactive: Potency [10] | Potency [2]

CCCCCCCCn1cc(CN(CC)CC)c2cc(-c3cnc(N)nc3)ccc21
inactive: Potency [10] | Potency [2] | Potency [3] | Potency [4]

C=CC(=O)Nc1ccc(CN2C(=O)N(c3cc(OC)cc(OC)c3)Cc3cnc(Nc4ccc(N5CCN(C)CC5)cc4)nc32)cc1
inactive: Potency [11] | Potency [3] | Potency [5] | Potency [9]
active: Potency [10] 14.1 µM | Potency [6] 15.8 µM

c1cc(NC2CCNCC2)nc(-c2cnc3ccccn23)c1
inactive: Potency [4]
active: Potency [10] 10 µM | Potency [11] 17.8 µM | Potency [2] 8.91 µM | Potency [5] 11.2 µM | Potency [9] 20 µM | Potency [6] 8.91 µM | Potency [7] 15.8 µM | Potency [8] 20 µM
